Several values for one entry are separate records, joined by “and”; a condition that tells them apart may be missing. Equal entries are not always repeated. Inconclusive results are not listed. Unmarked numbers belong to inactive results. Activity calls are given as the source filed them. Calls follow the shape of the dose curve; as a rule, active = well fitted activation curve with a large enough effect; inconclusive = small, poorly fitted or top-dose-only effect; inactive = no such curve, though single readings can be large or run the other way.
target: Cellular tumor antigen p53 (Homo sapiens) (UniProt P04637); experiment: Primary qHTS for small molecule compounds that upregulate eGFP-tagged delta133p53alpha (in N-terminal) cells. (AID 2060322); conditions: NCI-H358 eGFP-delta133p53alpha fluorescence, 24 h; activation: hits give high values; also: nearly all actives have a fitted effect of over 75% in size;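 as to activation: cells pre-induced with doxycycline then dosed without doxycycline; series mostly up to about 56 µM; 0% = DMSO vehicle and 100% = reference activator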
Sequence (P04637 whole entry, looked up): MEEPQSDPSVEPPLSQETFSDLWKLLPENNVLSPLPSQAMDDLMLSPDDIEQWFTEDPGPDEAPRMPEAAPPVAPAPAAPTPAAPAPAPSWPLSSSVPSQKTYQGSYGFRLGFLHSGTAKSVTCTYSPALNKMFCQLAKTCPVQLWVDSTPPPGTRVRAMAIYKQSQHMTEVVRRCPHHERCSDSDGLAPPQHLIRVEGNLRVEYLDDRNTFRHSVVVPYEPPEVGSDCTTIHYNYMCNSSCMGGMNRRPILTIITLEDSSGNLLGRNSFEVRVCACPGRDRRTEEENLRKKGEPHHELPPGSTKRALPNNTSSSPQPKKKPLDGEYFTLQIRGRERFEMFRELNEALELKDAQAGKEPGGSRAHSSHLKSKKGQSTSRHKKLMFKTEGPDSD
From the text: Assay Development and Screening Technology
National Center for Advancing Translational Sciences (NCATS),
National Institute of Health (NIH), Rockville, Maryland
Cellular senescence (CS) is one of the hallmarks of aging and age-related diseases. Senescent cells are characterized by an irreversible growth arrest, an increase in senescence-associated beta-galactosidase (SA-beta-gal) activity and p16INK4a expression, an activation of the DNA damage response pathways, and the emergence of a senescence-associated secretory phenotype (SASP).
Delta133p53alpha, a human/primate-specific p53 protein isoform, delays or inhibits the induction of CS and SASP in various types of human cells, including progeria-derived fibroblasts, primary normal astrocytes, and CD8+ T lymphocytes. Induction of delta133p53alpha with small molecule compounds may provide therapeutic opportunities for inhibition of senescence/SASP-associated pathologies in progeria syndromes, astrocyte-mediated neuroprotection in neurodegenerative diseases, and possibly prevention and treatment of a wider range of senescence- and aging-associated diseases.
Here we report the development and validation of a cell-based quantitative high throughput screening (qHTS) assay in 1,536-well format. This qHTS assay uses the NCI-H358 cell line with doxycycline-inducible expression of enhanced green fluorescent protein (eGFP)-tagged delta133p53alpha, which allows efficient and highly quantitative measurement of the protein levels.
PROTOCOL TABLE (as described by Inglese J, Shamu CE and Guy RK. 2007)
SEQUENCE No. (e.g., 1, 2, 3, etc.); […] (e.g., Cells, Incubation, Reagent, etc.); VALUE; DESCRIPTION.
1; Cells; 4uL; 800 doxycycline treated cells / well in doxycycline-free media, 1536-well black, clear-bottom low base Aurora microplates.
2; Compounds; 23 nL; Kalypsis pin tool (Wako) equipped with 1536-well pin heads, 5-azacytidine positive control.
3; Incubation; 24 hr; 37C, 5% CO2; 95% relative humidity.
4; Aspiration; 1x; BioTek EL406 washer dispenser (Agilent).
5; Fixing; 3.5% paraformaldehyde, BioTek EL406 washer dispenser (Agilent).
6; Washing; 1x PBS; BioTek EL406 washer dispenser (Agilent).
7; Nuclei staining; 1:1000 dilution of Hoechst 33342 (Thermofisher), BioTek EL406 washer dispenser (Agilent).
8; Incubation; 20 min; in the dark at room temperature.
9; Washing; 2x, 1x PBS (ThermoFisher), BioTek EL406 washer dispenser (Agilent).
10; Reagent; 10 uL; 1x PBS per well, sealed with clear adhesive tape.
NOTES (numbers refer to sequence numbers above).
1. NCI-H358 cells expressing eGFP-tagged delta133p53alpha were grown in T75 culture flasks and treated with doxycycline for 24h, at 10 ng/ml for eGFP-D133p53a cells (N-terminal cell) and 100 ng/ml for D133p53a-eGFP cells (C-terminal cells). Cells were trypsinized, counted using a Counted 3 Automated Cell Counter (Thermo Fisher), and diluted to a concentration of 200,000 cells/ml. A Multidrop Combi Reagent Dispenser (ThermoFisher) was used to dispense 800 cells/well in […] of doxycycline-free media, into 1536-well black/clear bottom low base plates (AuroraMicroplates).
2. After plating cells, 23 nl of compound library, DMSO vehicle control or positive control (5-azacytidine) were transferred by Pin Tool (Wako). The plate map layout was the same for each plate: (column 1) non-doxycycline treated cells + DMSO vehicle control; (column 2) doxycycline treated cells + DMSO vehicle control baseline; (column 3) doxycycline treated cells + positive control 57.5 uM final concentration 5-azacytidine; (column 4) doxycycline treated cells + serial dilution of 5-azacytidine, 16-point 1:2 titration spanning 1.8 nM to […] final concentration; (columns 5-48) doxycycline treated cells + titration of library compounds.
3. Cells were incubated at 37 °C, 5 % CO2, 95% RH with breathable metal lid for 24h.
4-10. […] After two washes, 10 ul of 1X PBS (Thermo Fisher) was dispensed to each well. Clear adhesive plate seals (VWR) were applied and plates stored at 4 °C.
11. […]
Potency is read from the fitted curve at half-maximal effect.

SMILES	activation	Potency
O=C(Nc1cccc(Br)c1)c1cccc(S(=O)(=O)N2CCCCCC2)c1	41.1% and -27.9%	–
Nc1ncnc2c1c(-c1cccc(OCc3ccccc3)c1)cn2C1CC(CN2CCCC2)C1 (stereo not given)	31.8%	–
C/C=C(\C)C(=O)OC[C@H]1O[C@H](O[C@H]2O[C@H](CO)[C@@H](O)[C@H](O)[C@H]2O[C@@H]2O[C@H](CO)[C@@H](O)[C@H](O)[C@H]2O)[C@H](O[C@@H]2O[C@H](CO)[C@@H](O)[C@H](O)[C@H]2O)[C@@H](O)[C@@H]1O	-3.82%	–
CC(=O)NC(CCC(=O)O)C(=O)NCCc1ccc(O)cc1 (stereo not given)	-14.5%	–
C=C[C@H]1C(O[C@@H]2O[C@H](CO)[C@@H](O)[C@H](O)[C@H]2O)OC=C2C(=O)N3CCc4c([nH]c5ccccc45)C3CC21 (stereo not given in full)	–	5.22 µM (active)
C[C@]1(Cn2ccnn2)[C@H](C(=O)O)N2C(=O)C[C@H]2S1(=O)=O	-22.6%	–
O=c1[nH]c(=O)n(C2CCCO2)cc1F (stereo not given)	-1.88%	–
O=C(NCC1CN(c2ccc(N3CCOCC3=O)cc2)C(=O)O1)c1ccc(Cl)s1 (stereo not given)	-11.9% and 7.67%	–
C=C1C(O)CCC2(C)CC3(OC)OC(=O)C(C)=C3CC12 (stereo not given)	-6.87%	–
Cc1oc(-c2ccccc2)nc1CCC(=O)c1ccc(CC2SC(=O)NC2=O)cc1 (stereo not given)	-3.95%	–
CC1(C)CC[C@]2(C(=O)O)CC[C@]3(C)C(=CCC4[C@@]5(C)CC[C@H](O)C(C)(C)C5CC[C@]43C)C2C1 (stereo not given in full)	-0.763%	–
CC(C)C(=O)O[C@@H]1[C@@H](O)[C@@H](O[C@H]2O[C@H](CO)[C@@H](O)[C@H](O)[C@H]2O)O[C@H](CO)[C@H]1O	3.82%	–
O=C(Nc1ccc(Cl)cc1)Nc1ccc(Cl)c(Cl)c1	0.565%	–
Clc1ccc(C(c2ccccc2Cl)C(Cl)Cl)cc1 (stereo not given)	18.6% and -1.36% and 29.2%	–
C=C1CC[C@@H]2[C@](C)(CO)[C@H](O)CC[C@@]2(C)[C@@H]1C/C=C1/C(=O)OCC1O (stereo not given in full)	–	23.9 µM (active)
NC(=O)Nc1cc(-c2cccc(F)c2)sc1C(=O)N[C@H]1CCCNC1	–	8.49 µM (active)
COc1cc2c(cc1O)[C@H](c1ccc(O[C@@H]3O[C@H](CO)[C@@H](O)[C@H](O)[C@H]3O)c(OC)c1)[C@@H](CO)[C@](O)(CO)C2	-15.3%	–
C=C1C[C@@]23CCC4[C@@](C)(CCC[C@@]4(C)C(=O)OC)C2CC[C@@H]1C3 (stereo not given in full)	-32.8%	–
COC(=O)C1C2CC3c4[nH]c5cc(OC)ccc5c4CCN3CC2CC(OC(=O)c2cc(OC)c(OC)c(OC)c2)C1OC (stereo not given)	4.12%	–
C[C@H](O)C(=O)C1=Nc2c(nc(N)[nH]c2=O)NC1	-8.4%	–

SMILES	activation	Potency
O=C(O)c1cc(=O)c2ccccc2o1	2.51%	–
CS(=O)(=O)c1ccc(-c2nnc(/C=C/c3nnc(-c4ccc(C#N)cc4)o3)n2-c2ccccc2Cl)nc1	-4.77%	–
C/C=C1/C[N+](C)([O-])C2Cc3c([nH]c4ccccc34)C(=O)CC1C2C(=O)OC (stereo not given)	-9.82%	–
O=C(O)c1cc(=O)c2c(Cl)cc(Cl)cc2[nH]1	-19.2%	–
CC(C)(C)c1ccc(/C=C/C(=O)Nc2ccc3c(c2)OCCO3)cc1	-15.3%	–
Cc1cc2c(cc1C1(c3ccc(C(=O)O)cn3)CC1)C(C)(C)CCC2(C)C	-11.7% and 0.333%	–
Nc1nc(Cl)nc2c1ncn2[C@H]1C[C@H](O)[C@@H](CO)O1	24.5%	–
CC1CCC2(C=O)C(CO)=CCCC2C1(C)CC(=O)O (stereo not given)	-0.763%	–
Nc1nc(O)c(C2=C3C(=Nc4ccccc43)C(=O)NCC2)[nH]1	-1.79%	–
CC(C)COC(=O)c1ccc(N)cc1	2.82%	–
CN1CCCC(CC2c3ccccc3Sc3ccccc32)C1 (stereo not given)	14.2%	–
CC(O)/C=C/C1(O)C(C)C(O[C@@H]2O[C@H](CO)[C@@H](O)[C@H](O)[C@H]2O)C(O)CC1(C)C (stereo not given in full)	-10.7%	–
Cc1c(N(C)CS(=O)(=O)O)c(=O)n(-c2ccccc2)n1C	-7.34%	–
CN(C)C(=O)Nc1cc(-c2ccccc2)ccc1N(C)C	-13.7%	–
COc1cc(OC)c(NC(=O)c2ccc(Cc3cc4c(cc3C)C(C)(C)CCC4(C)C)o2)c(OC)c1	10.5%	–
CCc1c(-c2ccccc2)c(-c2ccccc2)nn1-c1ccccc1-c1cccc(OCC(=O)O)c1	13%	–
CC1(NC(=O)c2ccc(C#Cc3cccc(F)c3)cn2)COC1	-11.9%	–
Cn1cc(-c2ccc(F)c(C(F)(F)F)c2)nc1C1CCN(c2ncnc3[nH]ncc23)CC1	10%	–
CCN(CC)CCCCNc1ncc2cc(-c3cc(OC)cc(OC)c3)c(NC(=O)NC(C)(C)C)nc2n1	27.9%	–
NCC1CCN(c2nccc(-c3ccc4ccccc4c3)n2)CC1	–	23.9 µM (active)
